Assay outcomes from PubChem BioAssay.
Only a selection was taken, and hits are over-represented in it overall.
Dicer inh = human Dicer pre-microRNA cleavage inhibition; AID 1347074; z-score at 25 µM; hit rate 6% among 47,000; Q9UPY3; cat-ELCCA pre-miR-21 Dicer processing, chemiluminescence; active compounds read high; in the data active = z-score above about 3, passing the limit was not always enough;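 note: plate controls were vehicle for no effect and no enzyme for full effect; higher signal means more uncleaved substrate so more Dicer inhibition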
Starred values were filed as active, the others as inactive.

For COc1cc(C2Nc3c(C)cc(C)cc3-c3cc(C)nn32)ccc1O (stereo not drawn) the results were Dicer inh 0.44.
COc1ccc(N2CCN(c3oc(COc4ccc(F)cc4)nc3C#N)CC2)cc1 was read as Dicer inh -0.86.
c1ccc(-c2c(-c3ccccc3)n(Cc3ccco3)c3ncnc(NCCCn4ccnc4)c23)cc1 was read as Dicer inh 3.9*.
`COc1ccc(C2=NN(C(=O)CCCC(=O)O)C(c3ccc(Br)cc3)C2)cc1` (stereo not drawn) gave Dicer inh 0.68.
Screening CCc1c(C)nc2ccc(Br)cc2c1SCCC(=O)O returned Dicer inh 3.2*.
COc1ccc(C2Nc3ccccc3-c3cc(C)nn32)c(OC)c1 (stereo not drawn) was read as Dicer inh 0.44.
Screening Cc1ccc(/C(O)=C2/C(=O)C(=O)N(CCN3CCOCC3)C23C(=O)N(C)c2ccccc23)cc1F (stereo not drawn) returned Dicer inh 4.2*.
Screening CSCC(CSC)OC(=O)Nc1ccc(Cl)cc1 returned Dicer inh 1.3.
`O=C(NC(=O)c1csnn1)Nc1nc2ccccc2s1` gave Dicer inh -3.9.
For Brc1cccc(-c2nc3ccccc3[nH]2)c1 the results were Dicer inh 2.3.
For O=C(NCc1ccco1)C1Sc2nnc(-c3ccccc3)n2NC1c1ccccc1 (stereo not drawn) the results were Dicer inh -1.1.
N#CC1(c2ccccc2)N=C2C=CC=CN2N=C1c1ccccc1 (stereo not drawn) was read as Dicer inh -0.1.
For O=C1CCC(=O)N1c1nc2n(n1)C(c1ccccc1)C=C(c1ccccc1)N2 (stereo not drawn) the results were Dicer inh 2.5.
CCOC(=O)C1=C(CC)NC2=C(C(=O)CC(C)(C)C2)C1c1cc(OC)ccc1OC (stereo not drawn) was read as Dicer inh 2.9.
Clc1ccc(CCNc2ncnc3sccc23)cc1 was read as Dicer inh -1.1.
CN(C)c1ccc(/C=C/C2=Nc3ccccc3SC(C)(C)C2)cc1 was read as Dicer inh -2.
Screening N#Cc1ccc(-c2ccc(Cl)cc2[N+](=O)[O-])o1 returned Dicer inh -1.9.
`COC(=O)/C=C(/Oc1cccc(C(F)(F)F)c1)C(=O)OC` gave Dicer inh 0.55.
`Cc1ccc(S(=O)(=O)Nc2cc(C)c(Br)cc2NS(=O)(=O)c2ccc(C)cc2)cc1` gave Dicer inh 7.2.
Screening Cc1cccc(Nc2nc(-c3ccncc3)cs2)n1 returned Dicer inh 2.1.
For CCN(C(=O)c1cnc(NC)cc1C(F)(F)F)c1ccc(Cl)cc1 the results were Dicer inh -0.27.
CCCCn1c(C)c(C)c(S(=O)(=O)c2ccccc2)c1N was read as Dicer inh -2.1.
`CCCCSC1=C(C#N)C(=O)NC(c2ccc(OC)cc2)S1` (stereo not drawn) gave Dicer inh -2.
For O=S(=O)(Oc1ccccc1N1CCOCC1)c1cc(Cl)sc1Cl the results were Dicer inh -0.84.
Cc1nc(N=Nc2ccc(S(=O)(=O)O)cc2S(=O)(=O)O)c(COP(=O)(O)O)c(C=O)c1O was read as Dicer inh 3.1*.
CSc1ccccc1NC(=O)c1cnc(N)nc1C(F)(F)F was read as Dicer inh -0.19.
CC(C)(C)c1ccc(C(=O)/C=C2\NC(=O)CS2)cc1 was read as Dicer inh -2.3.
For N#Cc1c(=O)c2ccccc2n2ccccc12 the results were Dicer inh -1.8.
CCCOC(=O)C1=C(C)NC2=C(C(=O)CC(c3ccccc3)C2)C1c1ccc(C)cc1 (stereo not drawn) was read as Dicer inh 1.1.
For CCCCc1c(O)nc(SCCC(=O)O)[nH]c1=O the results were Dicer inh -0.2.
`Cc1ccc(S(=O)(=O)Nc2nc(-c3ccc(C)c(Cl)c3)c(C)s2)cc1` gave Dicer inh 3.3*.
COC(=O)c1c(NC(=O)c2ccccc2C(=O)O)sc2c1CCC2 was read as Dicer inh 3.1*.
`CCOc1cc(-c2ccc(OC)cc2)cc(=O)c2c(C)oc(C)c12` gave Dicer inh -0.25.
For CCc1ccnc(NC(=O)Nc2ccccc2C)c1 the results were Dicer inh -2.3.
COc1ccc(OCCC(=O)NNC(=S)Nc2cccc(OC)c2)cc1 was read as Dicer inh 1.1.
For N#Cc1c(Cl)cccc1Oc1ccc(S(=O)(=O)Oc2c(Cl)cccc2Cl)cc1 the results were Dicer inh -0.9.
O=C(NCc1ccc(S(=O)(=O)Nc2ccc3c(c2)OCCO3)s1)c1ccc(Cl)cc1 was read as Dicer inh 0.24.
For COc1ccccc1N=C1SCC(=O)N1Cc1ccco1 the results were Dicer inh 4*.
Screening N/C(=N\S(=O)(=O)c1cc(C(F)(F)F)cc(C(F)(F)F)c1)N1CCSCC1 returned Dicer inh 5.5*.
`Cc1ccc(-n2nc(C)c3c(C(F)(F)F)cc(-c4ccncc4)nc32)cc1` gave Dicer inh 0.87.
`COc1ccc(C2C3=C(CCCC3=O)Nc3nc(-c4ccc(N(C)C)cc4)nn32)cc1OC` (stereo not drawn) gave Dicer inh 2.8.
Clc1ccc(C2(c3noc(-c4cccs4)n3)CC2)c(Cl)c1 was read as Dicer inh 0.23.
Screening Cc1c(Cl)cccc1NC(=S)NNC(=O)CC#N returned Dicer inh 0.63.
For CCCS(=O)(=O)N1CCN(C2CCN(C(=O)OCC)CC2)CC1 the results were Dicer inh -1.1.
For CCOC(=O)c1c(NC(=O)CCC(=O)OC)sc2c1CC(C)(C)OC2 the results were Dicer inh 1.1.
CCCCc1c(C)nc2c(OC)cccc2c1SCCC(=O)O was read as Dicer inh 3.5*.
Screening O=C(O)/C(=N/NC(=O)c1ccc(Cl)cc1)c1ccccc1 returned Dicer inh 2.7.
Screening O=C(Nc1ccc(Cl)cc1O)c1ccco1 returned Dicer inh 5.7*.
O=C(O)c1cc(Cl)cc(Cl)c1-c1c(Cl)cc(Cl)cc1C(=O)O was read as Dicer inh -0.2.
Screening Cc1ccc2c(c1)c1c(n2CC(O)CNCCO)C(=O)CCC1 (stereo not drawn) returned Dicer inh 0.58.
For COC(=O)c1ccc(N2C(=O)CSC2c2ccc(OC)cc2)cc1 (stereo not drawn) the results were Dicer inh 7.
Screening Cc1ccc2ccc(C(Nc3cccc(Cl)c3)c3ccccn3)c(O)c2n1 (stereo not drawn) returned Dicer inh -2.1.
`CCOC=Nc1c(C(=O)OCC)sc2nc(SC)ncc12` gave Dicer inh 0.05.
`Cn1nc(-c2ccc(S(=O)(=O)n3ccnc3)s2)cc1C(F)(F)F` gave Dicer inh 1.
Screening COc1ccc(-c2nnc(SCC(=O)OC(C)C)o2)cc1 returned Dicer inh 3.1*.
For Cc1cccc2nc(CSc3nnnn3-c3ccccc3)cn12 the results were Dicer inh 6.5*.
For CSc1nc(-c2ccccc2)nc(Sc2cccc(C(F)(F)F)c2)c1C#N the results were Dicer inh 26*.
Screening Cc1ccc2c(c1)CCCN2C(=S)Nc1cccc(Cl)c1 returned Dicer inh -0.62.
NC(=O)c1nn2c(c1Br)NC(c1ccccc1)CC2C(F)(F)F (stereo not drawn) was read as Dicer inh 3.8*.
For COc1ccccc1C1CCN(c2ncccc2[N+](=O)[O-])CC1 the results were Dicer inh 0.32.
O=C(c1cnn2c(C(F)(F)F)cc(-c3ccco3)nc12)N1CCCCC1 was read as Dicer inh -1.4.
Screening Nc1ccc2nc(-c3ccc(-c4nc5ccc(N)cc5[nH]4)cc3)[nH]c2c1 returned Dicer inh 0.33.
CCCN(CCC)S(=O)(=O)c1ccc(C(=O)ON=C2CCCCC2)cc1 was read as Dicer inh -0.98.
`COc1ccc(N2C(=O)N(c3ccc(OC)cc3)C3CS(=O)(=O)CC32)cc1` (stereo not drawn) gave Dicer inh 3.9*.
`COc1ccc(NS(=O)(=O)c2ccc3c(c2)OCCO3)c(OC)c1` gave Dicer inh -2.6.
